PubChem BioAssay (EPA / NIEHS)
Where “and” joins values, the source holds several entries; their conditions need not be identical. Identical values can stand only once. Some compounds were tested as several samples or in several runs, with calls that do not always agree. Calls of active or inactive are those of the source. How the source made its calls: active means hit-call score of the fitted dose curve at least 0.9, where 1 is the maximum; inactive means score below 0.9.

Assays:
[1] = BSK_CASM3C_SRB: Viability Assessment in the BioMAP Diversity Plus: CASM3C Assay (AID 2283050); settings: primary human coronary artery smooth muscle cells;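 further: total protein by SRB staining as cytotoxicity measure in parallel cultures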
[2] = read-out: Thrombomodulin, THBD (gene 7056); assay: BSK_CASM3C_Thrombomodulin: BioMAP Diversity Plus: CASM3C Assay for Thrombomodulin Biomarker Activity (AID 2283051); settings: primary human coronary artery smooth muscle cells; actives raise or lower the signal;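 further: thrombomodulin protein level measured by ELISA 24 h after dosing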
[3] = read-out: Tissue Factor, F3 (gene 2152); assay: BSK_CASM3C_TissueFactor: BioMAP Diversity Plus: CASM3C Assay for Tissue Factor Biomarker Activity (AID 2283052); settings: primary human coronary artery smooth muscle cells; actives raise or lower the signal;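 further: cell surface tissue factor protein level read by ELISA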
[4] = read-out: Interferon-gamma inducible Protein 10 (IP10), CXCL10 (gene 3627); assay: BSK_hDFCGF_IP10: BioMAP Diversity Plus: hDFCGF Assay for Interferon-gamma inducible Protein 10 (IP10) Biomarker Activity (AID 2283053); settings: primary human foreskin fibroblasts; actives raise or lower the signal
In short: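 Human foreskin fibroblast primary cells (hDFCGF system) were dosed with chemical and assayed at 24 h; IP-10 measured by ELISA. Activity fitted bidirectionally relative to DMSO negative control as baseline.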

[5] = read-out: Urokinase-type plasminogen activator receptor (uPAR), PLAUR (gene 5329); assay: BSK_CASM3C_uPAR: BioMAP Diversity Plus: CASM3C Assay for Urokinase-type plasminogen activator receptor (uPAR) Biomarker Activity (AID 2283054); settings: primary human coronary artery smooth muscle cells; actives raise or lower the signal;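 further: cell-surface uPAR protein level quantified by ELISA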
[6] = read-out: Vascular cell adhesion molecule 1 (VCAM1), VCAM1 (gene 7412); assay: BSK_CASM3C_VCAM1: BioMAP Diversity Plus: CASM3C Assay for Vascular cell adhesion molecule 1 (VCAM1) Biomarker Activity (AID 2283055); settings: primary human coronary artery smooth muscle cells; actives raise or lower the signal;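 further: VCAM-1 protein level quantified by ELISA on the cells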
[7] = read-out: Collagen III, COL3A1 (gene 1281); assay: BSK_hDFCGF_CollagenIII: BioMAP Diversity Plus: hDFCGF Assay for Collagen III Biomarker Activity (AID 2283056); settings: primary human foreskin fibroblasts; actives raise or lower the signal
In short: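 Cells: human foreskin fibroblasts, primary. Dosing followed by 24 h incubation, then ELISA for collagen III. Both increases and decreases scored relative to DMSO.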

[8] = read-out: Epidermal growth factor receptor (EGFR), EGFR (gene 1956); assay: BSK_hDFCGF_EGFR: BioMAP Diversity Plus: hDFCGF Assay for Epidermal growth factor receptor (EGFR) Biomarker Activity (AID 2283057); settings: primary human foreskin fibroblasts; actives raise or lower the signal
In short: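 Primary human foreskin fibroblasts were exposed to compound for 24 h, after which cell-surface EGFR was quantified by ELISA. Activity was fitted bidirectionally against the DMSO negative control as baseline.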

[9] = read-out: Interleukin-8 (IL8), CXCL8 (gene 3576); assay: BSK_hDFCGF_IL8: BioMAP Diversity Plus: hDFCGF Assay for Interleukin-8 (IL8) Biomarker Activity (AID 2283058); settings: primary human foreskin fibroblasts; actives raise or lower the signal
In short: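 IL-8 levels from compound-treated primary human fibroblasts were read by ELISA at 24 h, with DMSO serving as baseline for bidirectional fitting.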

[10] = BSK_hDFCGF_Proliferation: Cell Proliferation Assessment in the BioMAP Diversity Plus: hDFCGF Assay (AID 2283059); settings: primary human foreskin fibroblasts;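 further: curves fitted for both rise and fall of signal versus DMSO baseline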
In short: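 Total protein read at 560 nm after 0.1% SRB staining of TCA-fixed human skin fibroblasts, […]. Activity is fitted in both directions relative to DMSO as baseline.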

Compound	outcome [1]	outcome [2]	outcome [3]	outcome [4]	outcome [5]	outcome [6]	outcome [7]	outcome [8]	outcome [9]	outcome [10]	AC50 [2]	AC50 [4]	AC50 [7]	AC50 [5]	AC50 [10]	AC50 [6]	AC50 [1]	AC50 [3]	AC50 [8]	AC50 [9]
CNc1cnn(-c2cccc(C(F)(F)F)c2)c(=O)c1Cl	inactive	inactive	inactive	inactive	inactive	inactive	inactive	inactive	inactive	inactive										
CCOP(=S)(OCC)OC(Cl)C(Cl)(Cl)Cl (configuration not stated)	inactive		inactive		inactive	inactive		inactive	inactive	inactive	11.4 µM (active)	26.3 µM (active)	11.1 µM (active)							
CSc1nnc(C(C)(C)C)c(=O)n1N	inactive	inactive	inactive			inactive		inactive	inactive	inactive		12.7 µM (active)	3.97 µM (active)	1.32 µM (active)						
Nc1c(Cl)cc([N+](=O)[O-])cc1Cl	inactive	inactive	inactive		inactive	inactive	inactive	inactive	inactive			3.97 µM (active)			27.6 µM (active)					
COc1cc(OC)nc(Sc2cccc(Cl)c2C(=O)O)n1	inactive	inactive	inactive	inactive	inactive	inactive	inactive	inactive	inactive	inactive										
COc1ccc(C(=CC(=O)N2CCOCC2)c2ccc(Cl)cc2)cc1OC	inactive	inactive	inactive	inactive	inactive		inactive	inactive	inactive	inactive						7.56 µM (active)				
CSC1=N[C@@](C)(c2ccccc2)C(=O)N1Nc1ccccc1	inactive	inactive	inactive	inactive	inactive	inactive		inactive	inactive				25 µM (active)		23.3 µM (active)					
CCOP(=O)(OCC)Oc1cc(C)nc(C(C)C)n1	inactive	inactive	inactive	inactive	inactive	inactive		inactive	inactive				31.7 µM (active)		25.9 µM (active)					
O=[N+]([O-])c1cc(C(F)(F)F)c(Cl)c([N+](=O)[O-])c1Nc1ncc(C(F)(F)F)cc1Cl		inactive	inactive									2.13 µM (active) and 7.1 µM (active)	1.83 µM (active) and 11.7 µM (active)	3.29 µM (active) and 5.5 µM (active)	546 nM (active) and 1.8 µM (active)	2.86 µM (active) and 7.2 µM (active)	2.04 µM (active) and 5.51 µM (active)	5.69 µM (active)	1.92 µM (active) and 5.48 µM (active)	2.78 µM (active) and 11.7 µM (active)
CCOC(=O)CC(SP(=O)(OC)OC)C(=O)OCC (configuration not stated)	inactive	inactive	inactive	inactive	inactive	inactive	inactive	inactive	inactive	inactive										
CCOP(=S)(OCC)Oc1ccc2c(C)c(Cl)c(=O)oc2c1	inactive	inactive	inactive		inactive	inactive		inactive	inactive			27.9 µM (active)	20 µM (active)							
CC(C1CC1)C(O)(Cn1cncn1)c1ccc(Cl)cc1 (configuration not stated)	inactive	inactive	inactive	inactive	inactive	inactive	inactive	inactive	inactive						29.9 µM (active)					
COP(=O)(OC)SCn1c(=O)oc2cc(Cl)cnc21			inactive					inactive			5.31 µM (active)	13 µM (active)	14.7 µM (active)	35.5 µM (active)	10.1 µM (active)	20 µM (active)	24.7 µM (active)			30.8 µM (active)
CC1=NNC(=O)N(/N=C/c2cccnc2)C1	inactive	inactive	inactive	inactive	inactive	inactive	inactive	inactive	inactive	inactive										
CN1COCN(Cc2cnc(Cl)s2)C1=N[N+](=O)[O-]	inactive	inactive	inactive	inactive	inactive	inactive	inactive	inactive	inactive	inactive										
CCCCSP(=O)(SCCCC)SCCCC			inactive		inactive	inactive		inactive	inactive		20 µM (active)	20 µM (active)	20 µM (active)		30.6 µM (active)		31.7 µM (active)			
C[Si](Cn1cncn1)(c1ccc(F)cc1)c1ccc(F)cc1	inactive		inactive	inactive	inactive	inactive	inactive	inactive	inactive	inactive	7.8 µM (active)									
CCCSP(=O)(OCC)Oc1ccc(Br)cc1Cl (configuration not stated)	inactive		inactive		inactive	inactive		inactive	inactive		11.5 µM (active)	20 µM (active)	20 µM (active)		31.7 µM (active)					

Compound	outcome [1]	outcome [2]	outcome [3]	outcome [4]	outcome [5]	outcome [6]	outcome [7]	outcome [8]	outcome [9]	outcome [10]	AC50 [2]	AC50 [4]	AC50 [7]	AC50 [5]	AC50 [10]	AC50 [6]	AC50 [1]	AC50 [3]	AC50 [8]	AC50 [9]
CC(C)N(C(=O)SCC(Cl)=C(Cl)Cl)C(C)C			inactive		inactive	inactive					20 µM (active)	34 µM (active)	30.5 µM (active)		36.6 µM (active)		32.4 µM (active)		28.4 µM (active)	33.6 µM (active)
CCc1cnc(C2=NC(C)(C(C)C)C(=O)N2)c(C(=O)O)c1 (configuration not stated)	inactive	inactive	inactive	inactive	inactive	inactive	inactive	inactive	inactive	inactive										
CC(C)=CC1C(C(=O)OCN2C(=O)C3=C(CCCC3)C2=O)C1(C)C (configuration not stated)	inactive	inactive	inactive		inactive			inactive	inactive			30.1 µM (active)	20 µM (active)		15.5 µM (active)	13.6 µM (active)				
CCCOc1nn(C(=O)NS(=O)(=O)c2ccccc2C(=O)OC)c(=O)n1C	inactive	inactive	inactive	inactive	inactive	inactive	inactive	inactive	inactive	inactive										
CCCCN(CC)c1c([N+](=O)[O-])cc(C(F)(F)F)cc1[N+](=O)[O-]	inactive	inactive	inactive		inactive	inactive	inactive	inactive	inactive			25.5 µM (active)			27.9 µM (active)					
N#CSCSC#N			inactive								31.3 µM (active)	1.09 µM (active)	2.52 µM (active)	30.6 µM (active)	0.225 µM (active)	19.3 µM (active)	14.6 µM (active)		1.68 µM (active)	3.03 µM (active)
CCCSP(=O)(OCC)SCCC	inactive	inactive	inactive	inactive	inactive	inactive	inactive	inactive	inactive	inactive										
S=C1NCCN1	inactive	inactive	inactive	inactive	inactive	inactive	inactive	inactive	inactive	inactive										
Nc1nc(N)nc(NC2CC2)n1	inactive	inactive	inactive	inactive	inactive	inactive	inactive	inactive	inactive	inactive										
Cc1ccn2nc(S(=O)(=O)Nc3c(F)cccc3F)nc2n1	inactive	inactive	inactive	inactive	inactive	inactive	inactive	inactive	inactive	inactive										
CNC(=O)ON=C(SC)C(=O)N(C)C	inactive	inactive	inactive	inactive	inactive	inactive	inactive	inactive	inactive	inactive										
CCOP(=S)(Oc1cnc(C(C)(C)C)nc1)OC(C)C (configuration not stated)	inactive		inactive		inactive	inactive		inactive	inactive		20 µM (active)	29.2 µM (active)	31.3 µM (active)		31.7 µM (active)					
CN(C)[C@@H]1C(=O)C(C(N)=O)=C(O)[C@@]2(O)C(=O)C3=C(O)c4c(O)cccc4[C@@](C)(O)[C@H]3[C@H](O)[C@@H]12	inactive	inactive	inactive	inactive	inactive	inactive	inactive	inactive	inactive	inactive		29.9 µM (active)			19.6 µM (active) and 13.9 µM (active)					
CSc1nc(NC(C)C)nc(NC(C)C)n1	inactive	inactive	inactive	inactive	inactive	inactive	inactive	inactive	inactive	inactive										
CCCCOC(=O)c1ccccc1C(=O)O	inactive	inactive	inactive	inactive	inactive	inactive	inactive	inactive	inactive	inactive										
CC(C)[C@H](C(=O)O[C@H](C#N)c1cccc(Oc2ccccc2)c1)c1ccc(Cl)cc1	inactive		inactive	inactive	inactive	inactive	inactive	inactive	inactive		4.81 µM (active)				3.36 µM (active)					
COP(=O)(OC)OC(Br)C(Cl)(Cl)Br (configuration not stated)		inactive	inactive					inactive				13.9 µM (active)	31.5 µM (active)	32 µM (active)	2.6 µM (active)	18.5 µM (active)	28.8 µM (active)			37.8 µM (active)
